gsp ag: activates gsp, the McCune-Albright syndrome mutation; gsp mutant cells, cAMP HTRF, 30 min; Potency, µM (doses to about 76.9 µM), actives largely listed as activators; 0.13% of 340,000 active; active means well fitted activation curve with a large enough effect; inconclusive means small, poorly fitted or top-dose-only effect, or another doubt; inactive means no such curve, though single readings can be large or run the other way; cell line not stated here;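 further: phosphodiesterase inhibitor Ro 20-1724 added with compounds to block cAMP breakdown; nearly all actives have a fitted effect of over 60% in size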
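Cells stably selected in G418 were plated at 2000/well, grown 16-24 hr, then given compounds in DMSO with the PDE inhibitor […] (300 uM solution added) for 30 min at 37C; cAMP was read by HTRF.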
RXFP1 antagonist: antagonists of human relaxin receptor RXFP1; 0.59% of 350,000 active; HEK293-RXFP1, relaxin-stimulated cAMP HTRF, 30 min; active compounds read low; activity change, negative = inhibition, % at 57.5 µM; Q9HBX9;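 active means activity change of -60% or lower, but not beyond a set lower limit; inconclusive means change between -60% and -40%, or beyond the set limit; inactive means change above -40%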
Target sequence (Q9HBX9 whole entry, looked up): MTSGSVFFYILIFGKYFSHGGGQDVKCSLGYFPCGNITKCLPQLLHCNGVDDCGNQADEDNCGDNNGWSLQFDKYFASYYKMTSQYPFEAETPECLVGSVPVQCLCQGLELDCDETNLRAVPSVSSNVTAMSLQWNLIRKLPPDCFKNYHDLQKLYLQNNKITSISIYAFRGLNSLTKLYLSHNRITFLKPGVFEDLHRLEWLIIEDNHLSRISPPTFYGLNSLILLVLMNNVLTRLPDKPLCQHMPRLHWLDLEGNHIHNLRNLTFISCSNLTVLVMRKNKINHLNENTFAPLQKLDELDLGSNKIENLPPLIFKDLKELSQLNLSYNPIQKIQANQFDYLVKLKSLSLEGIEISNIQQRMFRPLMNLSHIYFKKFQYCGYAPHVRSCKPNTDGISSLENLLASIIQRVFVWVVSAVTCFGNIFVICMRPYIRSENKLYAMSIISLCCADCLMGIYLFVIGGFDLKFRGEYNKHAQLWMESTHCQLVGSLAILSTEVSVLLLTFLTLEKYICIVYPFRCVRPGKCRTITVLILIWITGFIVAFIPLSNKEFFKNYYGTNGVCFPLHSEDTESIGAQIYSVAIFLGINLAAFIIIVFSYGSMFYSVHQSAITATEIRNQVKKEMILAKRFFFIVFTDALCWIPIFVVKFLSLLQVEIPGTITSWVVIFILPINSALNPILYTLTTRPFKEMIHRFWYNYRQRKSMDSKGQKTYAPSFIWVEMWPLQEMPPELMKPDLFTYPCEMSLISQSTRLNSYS
RXFP1 ag: agonists of human relaxin receptor RXFP1 | AID 2676 | Potency, µM (titrated, usually from 57.5 µM), usual class: activators | HEK293T-RXFP1 cAMP TR-FRET, 30 min; response scale: percent of porcine relaxin response, buffer zero | 0.3% of 370,000 active; active means well fitted activation curve with a large enough effect; inconclusive means small, poorly fitted or top-dose-only effect; further: nearly all actives have a fitted effect of over 60% in size
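HEK293 cells stably expressing RXFP1, treated 30 min at 37C with compounds plus PDE4 inhibitor Ro 20174; cAMP measured by HTRF TR-FRET. Normalized to buffer and 29 nM porcine relaxin; EC50 by Hill fit.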
gsp antag: antagonizes gsp, the McCune-Albright syndrome mutation; gsp-mutant cells, cAMP HTRF, 30 min; Potency, µM (doses to about 76.9 µM), hits mostly inhibitors; 0.4% of 340,000 active; AID 624288; calls by dose curve; cell line not stated here;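 further: intracellular cAMP measured with PDE inhibitor Ro 20-1724 present during compound exposure; nearly all actives have a fitted effect of over 65% in size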
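G418-selected cells were plated in DMEM/10% FBS for 16-24 h at 37C, then treated with compounds plus the PDE inhibitor […] (300 uM solution added) for 30 min at 37C. Intracellular cAMP was measured by HTRF after 30 min lysis at room temperature.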
TSHR antag: blocks TSH signaling through the human TSH receptor; TSHR-expressing cells, TSH-stimulated cAMP HTRF, 2 h; active compounds read low; activity change, negative = inhibition, % at 11.5 µM; 0.2% of 330,000 active;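 active means activity change below a set negative limit, meaning inhibition stronger than a set level, cut at about -70% in these data; inconclusive means activity change between two set negative limits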
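Inhibition of cAMP made by TSHR-expressing cells under TSH stimulation (4nM final, EC80; 2 h, 37 deg C) is quantified with a one-step lysis HTRF kit, anti-cAMP cryptate versus cAMP-d2.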
Of the large screens only hits and unclear results are named; the others gave an inactive call. An excerpt weighted towards active compounds, which were near 1% of everything screened.

O=C(N/N=C1\C/C(=N\NC(=O)c2ccncc2)c2ccccc21)c1ccncc1	gsp ag 25µM, RXFP1 ag 32µM
Cc1cc(C)c(C#N)c(SCC(=O)Nc2ccc(S(=O)(=O)Nc3onc(C)c3C)cc2)n1	gsp ag 18µM (no result: RXFP1 antagonist)
O=C(CCCCCn1c(=O)c2sccc2n(Cc2ccccc2Cl)c1=O)NCc1ccc2c(c1)OCO2	RXFP1 ag 32µM (no result: gsp ag, gsp antag, TSHR antag)
Cc1ccc(NC(=O)c2ccc([N+](=O)[O-])o2)c(C)c1	none
CCOC(=O)c1c(NC(=O)CSc2nc3ccc(OC)cc3[nH]2)sc2c1CC(C)(C)NC2(C)C	RXFP1 antagonist -62
Cc1cc(C(=O)CSc2nc3ccccc3c(=O)n2C)c(C)n1Cc1ccc2c(c1)OCO2	RXFP1 ag 20µM, gsp antag inconclusive
CSC1=NSC2=NC(=O)/C(=C\c3ccc(OC(=O)c4ccco4)cc3)C(=N)N12	RXFP1 antagonist inconclusive, gsp antag inconclusive
CCCn1c2ccccc2c2cnn(CC(=O)NCC3CCN(Cc4ccc(F)cc4)CC3)c(=O)c21	none (no result: gsp ag, gsp antag, TSHR antag)
O=C(CCCCCN1C(=O)c2cccc3cccc(c23)C1=O)NCCCO	none
O=C(O)c1ccc(CSc2ncn[nH]2)cc1	none
Cn1c(=O)c2sccc2n2c(CCCC(=O)NCCc3ccc(S(N)(=O)=O)cc3)nnc12	RXFP1 ag 28µM
O=C(Nc1nnc(S(=O)(=O)N2CCCC2)s1)c1ccccc1F	TSHR antag -103
Cc1noc(NS(=O)(=O)c2ccc(NC(=O)c3nn(-c4ccccc4)ccc3=O)cc2)c1C	gsp ag 14µM, RXFP1 ag inconclusive
COc1ccccc1C1CCN(C(=O)c2ccccc2)CC1	none
O=c1[nH]c2sc3c(c2c2nncn12)CCCC3	gsp antag 35µM
CCOc1ccc(NC(=O)CCCc2nnc3n(C)c(=O)c4sccc4n23)cc1	RXFP1 ag inconclusive (no result: gsp ag, gsp antag, TSHR antag)
Cc1ccc(Cl)cc1NC(=O)Cn1c(=O)n(CCC(=O)N2CCc3ccccc3C2)c(=O)c2ccccc21	none (no result: gsp ag, RXFP1 antagonist, gsp antag, TSHR antag)
CN(Cc1ccccc1C#N)S(=O)(=O)c1cccs1	none
COc1cc(/C=C2/C(=N)N3OC(C)=CC3=NC2=O)ccc1OC(=O)c1ccco1	RXFP1 antagonist -75
CCc1c(C)c2ccc(O)c(CN3CCN(c4ccc(F)cc4)CC3)c2oc1=O	none (no result: gsp ag, gsp antag, TSHR antag)
Cc1cccc(C(=O)N(Cc2ccco2)Cc2ccccc2F)c1	RXFP1 antagonist -72 (no result: gsp ag, gsp antag, TSHR antag)
O=C(COC(=O)c1n[nH]c2ccccc12)Nc1ccccc1	none (no result: gsp antag)
CN(C)S(=O)(=O)c1ccc(N2CCCC2)c(C(=O)OCC(=O)N2CCN(c3ccccc3)CC2)c1	none
COc1cc(/C=N/NC(=O)Cn2cnc3c2c(=O)n(C)c(=O)n3C)ccc1O	gsp ag 22µM, RXFP1 ag 16µM
CCc1nnc(NC(=O)c2nc(S(=O)(=O)Cc3ccccc3)ncc2Cl)s1	gsp antag inconclusive
COc1ccc(N2CCN(c3cnc4ccccc4n3)CC2)cc1	gsp ag inconclusive
O=C(Cc1ccc(S(=O)(=O)N2CCOCC2)s1)Nc1nc2c(s1)CCCC2	gsp antag 7.9µM
CC(C)N(Cc1ccccc1)C(=O)COC(=O)c1cnc(Cl)c(Cl)c1	RXFP1 antagonist -72, TSHR antag inconclusive (no result: RXFP1 ag)
CCOC(=O)c1ccc(NC(=O)CSc2c(C(C)C)cnc3c2c(=O)n(C)c(=O)n3C)cc1	none (no result: gsp ag, gsp antag, TSHR antag)
Fc1ccc(-c2onc3ccc(C4OCCO4)cc23)cc1	gsp antag 11µM
COC(=O)c1ccccc1NC(=O)c1nc(S(=O)(=O)Cc2ccccc2)ncc1Cl	none
COc1ccc(OC)c2sc(N(Cc3cccnc3)C(=O)c3ccco3)nc12	none (no result: gsp ag, gsp antag, TSHR antag)
COc1ccccc1C(=O)NCCC(=O)Nc1ccc(OC(F)(F)F)cc1	TSHR antag -95
Cc1cccc(C(=O)NNC(=O)C(=O)NC(C)(C)C)c1	none
CCOc1cc(N2CCOCC2)c(OCC)cc1NC(=O)c1c(C)noc1C	gsp antag 35µM
CCOc1ccc(S(=O)(=O)NCc2ccc(Cl)cc2)c2cccnc12	none
CC(C)[C@@H]1CC[C@@H](C)C[C@H]1OC(=O)C[n+]1cc(-c2ccc(Cl)cc2)n2c1CCCCC2	RXFP1 antagonist -74
COc1ccc(CCNC(=O)CSc2nc3ccsc3c(=O)n2CC2CCC(C(=O)O)CC2)cc1OC (stereo not drawn)	none
COc1cc2ccccc2cc1C(=O)Nc1ccc(C)cc1	gsp antag 32µM
O=C(O)CCN1C(=O)/C(=C/c2cn(-c3ccccc3)nc2-c2cccs2)SC1=S	gsp antag 35µM
Cc1nnc(-c2ccc(Oc3ccc(Br)cc3)c([N+](=O)[O-])c2)o1	gsp antag 50µM
CC(C)[C@H](NC(=O)c1ccccc1)C(=O)OCC(=O)/C=C1/N(C)c2ccccc2C1(C)C	gsp antag 35µM
COc1ccc(/C=N\NC(=O)c2ccccc2OC)cc1COc1c(F)c(F)c(F)c(F)c1F	gsp antag 40µM
CC(C)c1ccc(N(C(=O)c2snc(C(N)=O)c2N)C(C(=O)NCC2CCCO2)c2ccc(N(C)C)cc2)cc1 (stereo not drawn)	RXFP1 antagonist -74, RXFP1 ag inconclusive, gsp antag inconclusive
O=C1NN=C(c2ccc(Br)cc2)CC1c1ccc(Cl)cc1 (stereo not drawn)	RXFP1 antagonist -61
COc1ccc(CN2C(=O)c3cccnc3C2=O)cc1S(=O)(=O)NCc1ccc(C)o1	gsp ag inconclusive, RXFP1 ag 16µM
COc1cc(C2C(C(C)=O)=C(O)C(=O)N2CCN2CCOCC2)ccc1O (stereo not drawn)	gsp ag inconclusive
CCOC(=O)N1CCN(C(=O)CCS(=O)(=O)c2ccc3c(c2)CC(C)N3C(=O)CC)CC1 (stereo not drawn)	RXFP1 antagonist -92, gsp antag inconclusive
Cc1c(C(=O)N2CCCC2)sc(NC(=O)c2cccc(Cl)c2)c1C#N	gsp antag inconclusive
O=C(NCCc1csc(-c2cccc(F)c2)n1)c1ccc(Br)o1	RXFP1 antagonist -78 (no result: gsp ag, gsp antag, TSHR antag)
COc1ccc(CC(=O)NCc2ccc3c(c2)CCN3C(=O)c2cccc(C)c2)cc1	RXFP1 antagonist -97 (no result: gsp ag, gsp antag, TSHR antag)
COc1ccccc1/C=C1\SC(=S)N(NS(=O)(=O)c2ccc(C)cc2)C1=O	gsp ag inconclusive, gsp antag inconclusive
N#Cc1c(N)nc2c3c(sc(=N)c2c1N)NC(=O)CC3c1c(F)cccc1Cl (stereo not drawn)	RXFP1 ag inconclusive
Cc1ccc(-n2nnc(-c3nc(-c4cccs4)no3)c2N)cc1C	none (no result: gsp ag, gsp antag, TSHR antag)
CCc1ccc2n(-c3ccc(OC)cc3)c([S-])c(C(=O)Nc3cc(C)cc(C)c3)[n+]2c1	RXFP1 ag 5µM
CCN(CC)C(=O)CSc1nnc2c3ccccc3n(C)c2n1	gsp ag 7.1µM, RXFP1 ag inconclusive
C=CCn1c(=O)c(CCC(=O)Nc2ccc(N3CCOCC3)cc2)nc2cc(C(F)(F)F)ccc21	gsp ag inconclusive, RXFP1 antagonist -68
